Measured values published in PubChem BioAssay (NCATS).
Several values for one entry are separate records, joined by “and”; a condition that tells them apart may be missing. Identical values can stand only once. Records with an inconclusive call do not appear. A structure can be active in one record and inactive in another. A number with no mark means an inactive call. Activity calls are given as the source filed them. Calls come from the whole dose curve; as a rule, active = well fitted inhibition curve with a large enough effect; inconclusive = small, poorly fitted or top-dose-only effect; inactive = flat fitted curve, though single readings scatter.

Assays:
[1] = Drug repurposing screens with cells derived from glioblastoma tumor samples (AID 1345199); details: GBM patient neurospheres viability, ATP luminescence, 48 h; note: nearly all actives have a fitted effect of over 40% in size
Procedure, shortened: (§1)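 Primary testing used CD133+ neurospheres from four GBM patients, seven concentrations, 48 h exposure and ATP-based viability; confirmation added three slower-growing patient lines.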

astro = control astrocytes; assay: as above; details: viability, ATP luminescence, 48 h; series mostly up to 45.9 µM
Procedure, shortened: as §1

[2] = at 45.9 µM (top of the series), tumour line B
[3] = at 45.9 µM (top of the series), tumour line D
[4] = at 46 µM (top of the series), tumour line A
[5] = at 46.1 µM (top of the series), tumour line C
[6] = at 20 µM (top of the series), tumour line C
[7] = at 21.2 µM (top of the series), tumour line B
[8] = at 21.2 µM (top of the series), tumour line D
[9] = at 21.3 µM (top of the series), tumour line A
% is set by controls: 0 for no effect and ±100 for the full control effect; potency is the fitted concentration of half-maximal effect.

| SMILES | activity, negative = cell killing [1, 2] | activity, negative = cell killing [1, 3] | activity, negative = cell killing [1, 4] | activity, negative = cell killing [1, 5] | Potency (astro) | Potency ([1]; tumour line A) | activity, negative = cell killing [1, 6] [%] | activity, negative = cell killing [1, 7] [%] | activity, negative = cell killing [1, 8] [%] | activity, negative = cell killing [1, 9] [%] |
| --- | --- | --- | --- | --- | --- | --- | --- | --- | --- | --- |
| CC(O)[C@@H]1NC(=O)[C@H](Cc2ccccc2)NC(=O)[C@H](C(C)O)NC(=O)[C@H](CCCCN)NC(=O)[C@H](Cc2c[nH]c3ccccc23)NC(=O)[C@H](Cc2ccccc2)NC(=O)[C@H](Cc2ccccc2)NC(=O)[C@H](CC(N)=O)NC(=O)[C@H](CCCCN)NC(=O)[C@@H](NC(=O)CNC(=O)[C@H](C)N)CSSC[C@@H](C(=O)O)NC(=O)[C@H](CO)NC1=O (stereo not given in full) | -13.9% | -20.3% | -21.3% | -3.11% | inactive | – | – | – | – | – |
| COc1ccc(/C=C/C(=O)OCCC(C)C)cc1 | 1.41% | -11.4% | 4.4% | -1.14% | inactive | – | – | – | – | – |
| COC(=O)[C@@H](N)CS | 4.89% | -8.33% | -26.1% | 4.09% | inactive | – | – | – | – | – |
| C=CC1=C(C(=O)O)N2C(=O)[C@@H](NC(=O)/C(=N\O)c3csc(N)n3)[C@H]2SC1 (stereo in doubt) | 5.66% and -6.14% | -12.1% and -17.4% | -18.5% | 20.4% and -9.47% | inactive | – | – | – | – | – |
| C=N[C@@H](C(=O)N[C@@H]1C(=O)N2[C@@H]1SC(C)(C)[C@@H]2C(=O)O)c1ccccc1 | -11% | -11.4% | -8.19% | -15.6% | inactive | – | – | – | – | – |
| C[C@@H]1C/C=C/C=C/C=C/C=C/[C@H](O[C@@H]2O[C@H](C)[C@@H](O)[C@H](N)[C@@H]2O)C[C@@H]2O[C@](O)(C[C@@H](O)C[C@H]3O[C@@H]3/C=C/C(=O)O1)C[C@H](O)[C@H]2C(=O)O | -13.9% | -5.09% | -20.3% | -13.5% | inactive | – | – | – | – | – |
| CO/N=C(\C(=O)N[C@@H]1C(=O)N2C(C(=O)O)=C(CSc3nnnn3C)CS[C@H]12)c1csc(N)n1 | -10.5% | -9.07% | – | -27.1% | inactive | 11.2 µM (active) | – | – | – | – |
| Cc1ncc(C[n+]2csc(CCO)c2C)c(N)n1 | – | – | – | – | inactive | – | -11.7 | -7.55 | 3.61 | -16.2 |
| CC[C@@H](C)[C@H](N)C(=O)O | -5.93% | -17.3% | -37.7% | -13.6% | inactive | – | – | – | – | – |
| CCC(C(=O)NC(N)=O)c1ccccc1 (stereo not given) | -5.95% | -2.75% | -8.52% | -14.2% | inactive | – | – | – | – | – |
| O=C(OCc1ccccc1)c1cccnc1 | -17.7% | -1.76% | -18.6% | 7.49% | inactive | – | – | – | – | – |
| OC/C=C/c1ccccc1 | -6.23% | -1.36% | -12.3% | 8.18% | inactive | – | – | – | – | – |
| FCOC(C(F)(F)F)C(F)(F)F | -14% | -24.3% | -28% | -24.9% | inactive | – | – | – | – | – |
| CC(=O)Nc1c(I)c(C(=O)O)c(I)c(N(C)C(C)=O)c1I | 6.39% | 5.92% | -22.3% | 7.24% | inactive | – | – | – | – | – |
| Cc1ncc(C[n+]2csc(CCOP(=O)(O)O)c2C)c(N)n1 | -1.8% | -1.97% | -17% | -10.8% | inactive | – | – | – | – | – |
| CC(=O)O[C@@H]1CC2CCC1(C)C2(C)C (stereo not given in full) | -4.03% | -12.8% | -12.3% | -4.87% | inactive | – | – | – | – | – |
| COC(=O)[C@H]1[C@H]2C[C@@H]3c4[nH]c5cc(OC)ccc5c4CCN3C[C@H]2C[C@H](OC)[C@@H]1OC | -8.25% | -1.56% | – | -6.43% | inactive | 11.2 µM (active) | – | – | – | – |
| NC(=O)CC[C@@H]1NC(=O)[C@H](Cc2ccccc2)NC(=O)[C@H](Cc2ccc(O)cc2)NC(=O)[C@@H](N)CSSC[C@@H](C(=O)N2CCC[C@H]2C(=O)N[C@@H](CCCN=C(N)N)C(=O)NCC(N)=O)NC(=O)[C@H](CC(N)=O)NC1=O | -4.7% and -11.9% | -8.98% and -1.09% | -23.2% | 9.23% and 16.1% | inactive | – | – | – | – | – |
| CCCCC(CC)CCC(CC(C)C)OS(=O)(=O)O (stereo not given) | -14.6% and -5.66% | -13.9% and 2.49% | -21.7% and -3.22% | -16.9% and 4.88% | inactive | – | – | – | – | – |
| O=C1[O][Bi][O]c2ccccc21 | -16% | -27.4% | -26.1% | -6.82% | inactive | – | – | – | – | – |

| SMILES | activity, negative = cell killing [1, 2] | activity, negative = cell killing [1, 3] | activity, negative = cell killing [1, 4] | activity, negative = cell killing [1, 5] | Potency (astro) | Potency ([1]; tumour line A) | activity, negative = cell killing [1, 6] [%] | activity, negative = cell killing [1, 7] [%] | activity, negative = cell killing [1, 8] [%] | activity, negative = cell killing [1, 9] [%] |
| --- | --- | --- | --- | --- | --- | --- | --- | --- | --- | --- |
| CN[C@@H]1[C@@H](O[C@H]2O[C@H](CO)[C@@H](N)[C@H](O)[C@H]2O)O[C@H]2C[C@@H](N)[C@@H](O[C@H]3[C@H](O)[C@@H](O)[C@H](N)C[C@@H]3N)O[C@@H]2[C@@H]1O | – | – | – | – | inactive | – | -7.39 | 0.663 | 2.67 | -16.4 |
| NC(N)=NCC1COC2(CCCCC2)O1 (stereo not given) | – | – | – | – | inactive | – | -12.8 | -14.2 | -12.9 | -18.6 |
| CNCC(O)c1ccc(OC(=O)C(C)(C)C)c(OC(=O)C(C)(C)C)c1 (stereo not given) | – | – | – | – | inactive | – | 5.42 | -16.5 | -22.8 | -18 |
| CCOC(=S)SSC(=S)OCC | -12.5% | -2.86% | -27.4% | -5.03% | inactive | – | – | – | – | – |
| CC1CS(=O)(=O)CCN1/N=C/c1ccc([N+](=O)[O-])o1 (stereo not given) | – | – | – | – | inactive | – | -27.2 | -10 | -29.2 | -23 |
| CCCc1nc(C(C)(C)O)c(C(=O)OCc2oc(=O)oc2C)n1Cc1ccc(-c2ccccc2-c2nn[nH]n2)cc1 | -17.3% | -13.8% | -13% | -13.1% | inactive | – | – | – | – | – |
| CC(=O)Nc1c(I)c(C(=O)N[C@H]2C(O)O[C@H](CO)[C@@H](O)[C@@H]2O)c(I)c(N(C)C(C)=O)c1I (stereo not given in full) | – | – | – | – | inactive | – | -5.11 | -5.7 | -16.2 | -16.4 |
| C[N+]1(C)[C@@H]2CC(OC(=O)C(O)(c3cccs3)c3cccs3)C[C@H]1[C@@H]1O[C@@H]12 (stereo not given in full) | -12.3% | 0.442% | -24.6% | -20.7% | inactive | – | – | – | – | – |
| CCCC(=O)Nc1c(I)cc(I)c(CC(CC)C(=O)O)c1I (stereo not given) | -12.8% | 14.7% | -17.5% | -13.2% | inactive | – | – | – | – | – |
| CCCC(CCC)C(=O)OC1C[C@H]2CC[C@@H](C1)[N+]2(C)C (stereo not given in full) | -8.76% and -2.82% | -23.5% and -24.1% | – | -20.2% | inactive | 17.8 µM (active) | – | – | – | – |
| Cc1cc(C(=O)NCCc2ccc(S(=O)(=O)NC(=O)NN3CCCCCC3)cc2)no1 | -15.9% | -13.6% | -31.1% | -10.9% | inactive | – | – | – | – | – |
| O=C1c2c(O)cccc2[C@H]([C@@H]2O[C@H](CO)[C@@H](O)[C@H](O)[C@H]2O)c2cc(CO)cc(O)c21 | -6.89% | -4.21% | -19.8% | -2.48% | inactive | – | – | – | – | – |
| O=C(Cc1cccs1)N[C@@H]1C(=O)N2C(C(=O)[O-])=C(C[n+]3ccccc3)CS[C@H]12 | -13.3% | 8.29% | -29.7% | -10.2% | inactive | – | – | – | – | – |
| S=C=Nc1ccc(N=C=S)cc1 | -4.92% | -5.1% | -24.5% | -6.65% | inactive | – | – | – | – | – |
| CC(C)(O/N=C(\C(=O)N[C@@H]1C(=O)N2C(C(=O)[O-])=C(C[n+]3ccccc3)CS[C@H]12)c1csc(N)n1)C(=O)O | – | – | – | – | inactive | – | -8.81 | -13.9 | 1.29 | -19.8 |
| CCCOC(=O)c1ccccc1O | -5.91% | 2.55% | -23.3% | -5.92% | inactive | – | – | – | – | – |
| CC[C@H](C)[C@@H]1NC(=O)[C@H](Cc2ccc(O)cc2)NC(=O)[C@@H](N)CSSC[C@@H](C(=O)N2CCC[C@H]2C(=O)N[C@@H](CC(C)C)C(=O)NCC(N)=O)NC(=O)[C@H](CC(N)=O)NC(=O)[C@H](CCC(N)=O)NC1=O | -4.51% | -1.96% | -11.4% | -6.16% | inactive | – | – | – | – | – |
| O=C(O)c1ccc(NC(=O)[C@H](Cc2ccc(O)cc2)NC(=O)c2ccccc2)cc1 | -3.63% | -4.5% | -23.1% | -6.93% | inactive | – | – | – | – | – |
| NC(=O)c1ccc[n+]([C@@H]2O[C@H](COP(=O)([O-])OP(=O)(O)OC[C@H]3O[C@@H](n4cnc5c(N)ncnc54)[C@H](O)[C@@H]3O)[C@@H](O)[C@H]2O)c1 | – | – | – | – | inactive | – | -16.9 | 8.41 | -3.83 | -22.7 |
